The source of these data is PubChem BioAssay (EPA / NIEHS).

Read-out in experiment [1]: Macrophage colony-stimulating factor (MCSF), CSF1 (gene 1435)
The experiment in a line: BSK_hDFCGF_MCSF: BioMAP Diversity Plus: hDFCGF Assay for Macrophage colony-stimulating factor (MCSF) Biomarker Activity (AID 2283060). To be noted: primary human foreskin fibroblasts; actives raise or lower the signal. A digest of the protocol:
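Human foreskin primary fibroblasts were treated with test chemical for 24 h, and M-CSF was then measured by ELISA. Data were fitted bidirectionally against DMSO as the negative control and activity baseline.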

Experiment [2] can be described thus: BSK_hDFCGF_SRB: Viability Assessment in the BioMAP Diversity Plus: hDFCGF Assay (AID 2283061).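 Also: cells exposed to compound for 24 h before the read.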 The note with it: primary human foreskin fibroblasts. An outline of the steps:
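Human foreskin primary fibroblasts were treated with compound and assessed 24 h after dosing. Total protein was measured by sulforhodamine B staining (0.1% SRB after 10% TCA fixation, 560 nm read) as a cytotoxicity marker, with bidirectional fitting against DMSO baseline.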

Read-out in experiment [3]: TIMP metallopeptidase inhibitor 1 (TIMP1), TIMP1 (gene 7076)
The experiment in a line: BSK_hDFCGF_TIMP1: BioMAP Diversity Plus: hDFCGF Assay for TIMP metallopeptidase inhibitor 1 (TIMP1) Biomarker Activity (AID 2283062). To be noted: primary human foreskin fibroblasts; actives raise or lower the signal. A digest of the protocol:
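Primary human foreskin fibroblasts in the hDFCGF system were dosed with compound for 24 h, then TIMP-1 was measured by ELISA. Activity was fitted bidirectionally relative to DMSO control; parallel SRB staining assessed cytotoxicity.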

Read-out in experiment [4]: Monokine induced gamma interferon (MIG), CXCL9 (gene 4283)
The experiment in a line: BSK_hDFCGF_MIG: BioMAP Diversity Plus: hDFCGF Assay for Monokine induced gamma interferon (MIG) Biomarker Activity (AID 2283063). To be noted: primary human foreskin fibroblasts; actives raise or lower the signal. An outline of the steps: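 ELISA read-out of MIG from primary human dermal fibroblasts 24 h post-dosing. Gain or loss of signal fitted bidirectionally, DMSO as baseline.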

Read-out in experiment [5]: Matrix Metallopeptidase 1 (MMP1), MMP1 (gene 4312)
The experiment in a line: BSK_hDFCGF_MMP1: BioMAP Diversity Plus: hDFCGF Assay for Matrix Metallopeptidase 1 (MMP1) Biomarker Activity (AID 2283064). To be noted: primary human foreskin fibroblasts; actives raise or lower the signal. An outline of the steps:
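hDFCGF primary fibroblasts (human foreskin); chemical added; 24 h; MMP1 by ELISA; bidirectional fit vs DMSO.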

Read-out in experiment [6]: Vascular cell adhesion molecule 1 (VCAM1), VCAM1 (gene 7412)
The experiment in a line: BSK_hDFCGF_VCAM1: BioMAP Diversity Plus: hDFCGF Assay for Vascular cell adhesion molecule 1 (VCAM1) Biomarker Activity (AID 2283065). To be noted: primary human foreskin fibroblasts; actives raise or lower the signal. An outline of the steps: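 Primary human foreskin fibroblasts (hDFCGF system) were dosed with chemical and VCAM-1 was measured by ELISA 24 h later. Bidirectional curve fitting used DMSO as negative control and activity baseline.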

Read-out in experiment [7]: Plasminogen activator inhibitor-1 (PAI1), SERPINE1 (gene 5054)
The experiment in a line: BSK_hDFCGF_PAI1: BioMAP Diversity Plus: hDFCGF Assay for Plasminogen activator inhibitor-1 (PAI1) Biomarker Activity (AID 2283066). The note with it: primary human foreskin fibroblasts; actives raise or lower the signal. A digest of the protocol:
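Primary dermal fibroblasts (human foreskin), hDFCGF system; compound 24 h; PAI-1 by ELISA; bidirectional fit vs DMSO control.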

Read-out in experiment [8]: Intercellular Adhesion Molecule 1 (ICAM1), ICAM1 (gene 3383)
The experiment in a line: BSK_KF3CT_ICAM1: BioMAP Diversity Plus: KF3CT Assay for Intercellular Adhesion Molecule 1 (ICAM1) Biomarker Activity (AID 2283067). The note with it: primary human keratinocytes with fibroblasts; actives raise or lower the signal. A digest of the protocol: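 Human keratinocyte plus foreskin fibroblast primary co-culture was exposed to chemical for 24 h. ICAM-1 was then quantified by ELISA, and the data were fit bidirectionally against DMSO as the negative control and baseline.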

Read-out in experiment [9]: Interferon-gamma inducible Protein 10 (IP10), CXCL10 (gene 3627)
The experiment in a line: BSK_KF3CT_IP10: BioMAP Diversity Plus: KF3CT Assay for Interferon-gamma inducible Protein 10 (IP10) Biomarker Activity (AID 2283068). To be noted: primary human keratinocytes with fibroblasts; actives raise or lower the signal. A digest of the protocol:
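In a primary skin co-culture of keratinocytes and fibroblasts, IP-10 is quantified by ELISA at 24 h after dosing. SRB staining of parallel wells monitors overt toxicity. Curves are fitted both directions against DMSO.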

Experiment [10] can be described thus: BSK_KF3CT_SRB: Viability Assessment in the BioMAP Diversity Plus: KF3CT Assay (AID 2283069).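 Also: fitted for both signal gain and loss against DMSO baseline.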 The note with it: primary human keratinocytes with fibroblasts. A digest of the protocol:
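Keratinocytes co-cultured with foreskin fibroblasts (human primary); chemical added, 24 h; fix 10% TCA, stain 0.1% SRB, A560. Bidirectional fit vs DMSO.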

Read-out in experiment [11]: Interleukin-1 alpha (IL1a), IL1A (gene 3552)
The experiment in a line: BSK_KF3CT_IL1a: BioMAP Diversity Plus: KF3CT Assay for Interleukin-1 alpha (IL1a) Biomarker Activity (AID 2283070). To be noted: primary human keratinocytes with fibroblasts; actives raise or lower the signal. A digest of the protocol: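 Chemicals were dosed onto co-cultured human keratinocytes and foreskin fibroblasts, IL-1a was quantified by ELISA at 24 h, and activity was fitted in both directions relative to DMSO controls.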

Read-out in experiment [12]: TIMP metallopeptidase inhibitor 2 (TIMP2), TIMP2 (gene 7077)
The experiment in a line: BSK_KF3CT_TIMP2: BioMAP Diversity Plus: KF3CT Assay for TIMP metallopeptidase inhibitor 2 (TIMP2) Biomarker Activity (AID 2283071). To be noted: primary human keratinocytes with fibroblasts; actives raise or lower the signal. An outline of the steps:
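Cells: human keratinocytes co-cultured with foreskin fibroblasts. Treat with chemical, 24 h. Measure TIMP-2 by ELISA; fit curves bidirectionally vs DMSO baseline.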

Read-out in experiment [13]: C-C motif chemokine 2 (Homo sapiens) (UniProt P13500)
The experiment in a line: BSK_KF3CT_MCP1: BioMAP Diversity Plus: KF3CT Assay for Monocyte Chemoattractant Protein 1 (MCP1/CCL2) Biomarker Activity (AID 2283073). The note with it: primary human keratinocytes with fibroblasts; actives raise or lower the signal. An outline of the steps:
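Human keratinocyte plus foreskin fibroblast primary co-culture exposed to chemical for 24 h. MCP-1 levels measured by ELISA. Bidirectional curve fitting relative to DMSO negative control as baseline.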

Read-out in experiment [14]: Matrix Metallopeptidase 9 (MMP9), MMP9 (gene 4318)
The experiment in a line: BSK_KF3CT_MMP9: BioMAP Diversity Plus: KF3CT Assay for Matrix Metallopeptidase 9 (MMP9) Biomarker Activity (AID 2283074). To be noted: primary human keratinocytes with fibroblasts; actives raise or lower the signal. An outline of the steps: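 Human keratinocyte/foreskin fibroblast co-culture; compound added; 24 h; MMP-9 by ELISA; bidirectional fit vs DMSO baseline.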

Read-out in experiment [15]: urokinase plasminogen activator (uPA), PLAU (gene 5328)
The experiment in a line: BSK_KF3CT_uPA: BioMAP Diversity Plus: KF3CT Assay for urokinase plasminogen activator (uPA) Biomarker Activity (AID 2283075). To be noted: primary human keratinocytes with fibroblasts; actives raise or lower the signal. An outline of the steps: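 ELISA readout of uPA, analyzed for signal gain or loss relative to DMSO, from a human primary keratinocyte–foreskin fibroblast co-culture measured 24 h after chemical treatment.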

Read-out in the next experiment: CD40, CD40 (gene 958)
The experiment in a line: BSK_LPS_CD40: BioMAP Diversity Plus: LPS Assay for CD40 Biomarker Activity (AID 2283076). To be noted: primary human HUVEC with PBMC; actives raise or lower the signal. A digest of the protocol:
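Primary human umbilical vein endothelial cells co-cultured with peripheral blood mononuclear cells, LPS-stimulated, were dosed with chemical and read 24 h later. CD40 levels were measured by ELISA and fitted bidirectionally against DMSO as negative control and baseline.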

Read-out in experiment [16]: E-selectin (Homo sapiens) (UniProt P16581)
The experiment in a line: BSK_LPS_Eselectin: BioMAP Diversity Plus: LPS Assay for Eselectin Biomarker Activity (AID 2283077). To be noted: primary human HUVEC with PBMC; actives raise or lower the signal. An outline of the steps:
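Human umbilical vein endothelial cells co-cultured with peripheral blood mononuclear cells under LPS stimulation; E-selectin measured by ELISA 24 h after chemical dosing. Activity fitted bidirectionally against DMSO as negative control and baseline.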

Read-out in experiment [17]: Interleukin-8 (IL8), CXCL8 (gene 3576)
The experiment in a line: BSK_LPS_IL8: BioMAP Diversity Plus: LPS Assay for Interleukin-8 (IL8) Biomarker Activity (AID 2283078). To be noted: primary human HUVEC with PBMC; actives raise or lower the signal. A digest of the protocol:
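Human umbilical vein endothelial cells co-cultured with PBMC were stimulated with LPS; IL-8 levels were measured by ELISA 24 h after chemical dosing. Activity was fitted bidirectionally against DMSO as negative control and baseline.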

The nature of experiment [18]: BSK_LPS_SRB: Viability Assessment in the BioMAP Diversity Plus: LPS Assay (AID 2283079).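 Also: total protein by sulforhodamine B absorbance as a cytotoxicity measure; measured one day after compound addition; fitted in both directions against DMSO so loss or gain of signal counts.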 The note with it: primary human HUVEC with PBMC. An outline of the steps:
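Human umbilical vein endothelial cells co-cultured with PBMC (LPS system) were dosed for 24 h. Total protein was stained with 0.1% sulforhodamine B after 10% TCA fixation, read at 560 nm, and fitted bidirectionally against DMSO baseline.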

Read-out in experiment [19]: Interleukin-1 alpha (IL1a), IL1A (gene 3552)
The experiment in a line: BSK_LPS_IL1a: BioMAP Diversity Plus: LPS Assay for Interleukin-1 alpha (IL1a) Biomarker Activity (AID 2283080). To be noted: primary human HUVEC with PBMC; actives raise or lower the signal. An outline of the steps:
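Human umbilical vein endothelial cells co-cultured with peripheral blood mononuclear cells were LPS-stimulated and exposed to test chemicals for 24 h. IL-1 alpha was quantified by ELISA, with bidirectional curve fitting against DMSO as the negative control and baseline.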

A structure can be active in one record and inactive in another. Activity calls are given as the source filed them. The calls were made as follows: active = hit-call score of the fitted dose curve at least 0.9, where 1 is the maximum; inactive = score below 0.9.

E-selectin (Homo sapiens), sequence (P16581 whole entry, looked up): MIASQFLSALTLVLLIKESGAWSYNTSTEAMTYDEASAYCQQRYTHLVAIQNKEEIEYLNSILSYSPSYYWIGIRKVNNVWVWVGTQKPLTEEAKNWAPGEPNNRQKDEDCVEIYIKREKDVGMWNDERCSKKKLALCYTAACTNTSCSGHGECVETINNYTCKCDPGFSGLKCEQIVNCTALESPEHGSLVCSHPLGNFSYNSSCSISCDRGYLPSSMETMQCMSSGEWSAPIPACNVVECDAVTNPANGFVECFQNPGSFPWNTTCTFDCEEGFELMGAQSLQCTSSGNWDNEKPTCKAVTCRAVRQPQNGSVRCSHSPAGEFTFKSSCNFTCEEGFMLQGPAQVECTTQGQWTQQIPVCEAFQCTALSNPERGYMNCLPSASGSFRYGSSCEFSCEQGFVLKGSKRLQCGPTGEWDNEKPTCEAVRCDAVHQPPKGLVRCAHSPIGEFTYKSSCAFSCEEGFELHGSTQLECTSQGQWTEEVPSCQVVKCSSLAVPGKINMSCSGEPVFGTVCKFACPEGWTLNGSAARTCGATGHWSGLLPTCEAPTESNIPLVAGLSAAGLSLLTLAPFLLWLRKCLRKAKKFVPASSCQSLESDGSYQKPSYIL

Regarding `FC(F)(F)C(F)(F)C(F)(F)C(F)(F)CCI`, the outcome in [1], in experiment [2], in experiment [3], in experiment [4], in experiment [5] and in experiment [6] was inactive. Also, the outcome in [7], in [8], in experiment [9], in experiment [10], in experiment [11] and in [12] was inactive. The outcome in experiment [13] was “inactive”; in experiment [14], “inactive”; in [15], “inactive”; in the experiment with CD40, CD40 (gene 958) it was “inactive”; in experiment [16], “inactive”; in experiment [17] it was “inactive”. Moreover, the outcome in [18] and in [19] was inactive. Also, the AC50 in experiment [4] is 49.3 µM (active).

In the case of `COC(=O)CCC(F)(F)C(F)(F)C(F)(F)C(F)(F)F`, the result in experiment [1], in [2], in experiment [3], in experiment [4], in experiment [5] and in [6] was inactive. Also, the outcome in experiment [7], in [8], in experiment [9], in experiment [10], in experiment [11] and in experiment [12] was inactive. For the same molecule, the outcome was “inactive” in experiment [13]; “inactive” in [15]; “inactive” in the experiment with CD40, CD40 (gene 958); “inactive” in experiment [16]; “inactive” in [17]; “inactive” in experiment [18]. Further, the outcome in [19] was inactive. Moreover, the concentration at half-maximal activity (AC50) in experiment [2] was 30 µM (active).
